Source: PubChem
ALOX12 inh = inhibitors of human 12S-lipoxygenase ALOX12 | Potency, µM (series often up to 108 µM), for inactives: top-dose activity change, negative = inhibition, actives largely listed as inhibitors | 580,000 tested, 1.1% active | purified 12hLO, xylenol orange hydroperoxide absorbance; further: on the % scale 0 is the no-effect control and ±100 the full control effect
Target sequence (P18054 whole entry, looked up): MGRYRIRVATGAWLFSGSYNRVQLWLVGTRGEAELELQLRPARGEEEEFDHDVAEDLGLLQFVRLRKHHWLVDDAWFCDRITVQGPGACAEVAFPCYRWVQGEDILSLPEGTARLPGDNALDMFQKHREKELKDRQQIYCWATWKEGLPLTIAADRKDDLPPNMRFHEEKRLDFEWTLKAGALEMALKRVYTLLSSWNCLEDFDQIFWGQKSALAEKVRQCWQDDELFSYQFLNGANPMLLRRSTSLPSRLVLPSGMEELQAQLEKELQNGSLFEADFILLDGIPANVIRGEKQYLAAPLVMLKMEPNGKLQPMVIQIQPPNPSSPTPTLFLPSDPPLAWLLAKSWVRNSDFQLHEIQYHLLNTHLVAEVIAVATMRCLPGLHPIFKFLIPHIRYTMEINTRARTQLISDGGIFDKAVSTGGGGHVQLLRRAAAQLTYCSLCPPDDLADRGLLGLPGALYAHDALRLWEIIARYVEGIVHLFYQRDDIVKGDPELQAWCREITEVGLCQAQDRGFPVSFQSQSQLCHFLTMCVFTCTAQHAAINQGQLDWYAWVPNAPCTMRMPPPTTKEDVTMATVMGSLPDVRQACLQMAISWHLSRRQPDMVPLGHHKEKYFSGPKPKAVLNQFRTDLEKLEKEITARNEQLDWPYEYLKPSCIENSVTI
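Purified human 12hLO (150 nM final) in 25 mM Hepes, 0.01% Triton X-100, pH 7.0 was preincubated 15 min at room temperature with compound. Then 40 uM arachidonic acid was added, 30 min. Hydroperoxide was read by Fe-XO absorbance ratio 573/405 nm.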
BAZ2B inh = BAZ2B (human) inhibition; AlphaScreen BAZ2B-H3K14Ac peptide displacement; Potency, µM (titrated, usually from 114 µM), inactives show at the top dose activity change, negative = inhibition, usual class: inhibitors; 360,000 tested, 4.4% active; AID 504333; further: on the % scale 0 is the no-effect control and ±100 the full control effect; nearly all actives have a fitted effect of over 60% in size
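Complex of BAZ2B and biotin-H3K14Ac (50 nM apiece) forms over 30 min at RT, then faces library compounds up to 110 uM for another 30 min; AlphaScreen beads added, 20 min dark incubation, luminescence read.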
JMJD2A Tudor inh = blocks the human JMJD2A Tudor domain; AlphaScreen JMJD2A-Tudor / H3K4me3 peptide binding; Potency, µM (titrated, usually from 114 µM), for the others: at the highest dose activity change, negative = inhibition, usual class: inhibitors; 390,000 tested, 4.4% active; AID 504339; further: on the % scale 0 is the no-effect control and ±100 the full control effect; nearly all actives have a fitted effect of over 50% in size
Sfp PPTase inh = inhibitors of Bacillus subtilis Sfp phosphopantetheinyl transferase; Q9F4F7; Biochemical Sfp PPTase activity, qHTS; Potency, µM, without a hit: largest response in the series, negative = inhibition, usual class: inhibitors; 310,000 tested, 3.5% active; AID 1490;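 further: the enzyme is Sfp with the accession as filed and its product quenches rhodamine fluorescence; 0% = enzyme reaction without inhibitor and -100% = no enzyme wells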
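With Hepes-Na pH 7.6 buffer containing 10 mM MgCl2, Sfp (15 nM) modified BHQ-2-YbbR (12.5 uM) using rhodamine-CoA (5 uM). Two reads 30 minutes apart at 525/598 nm yielded each well's rate.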
HP1b binding inh = HP1-beta chromodomain-methylated histone interaction inhibition; AlphaScreen HP1-beta / biotin-H3K9me3 peptide binding; Potency, µM (highest dose often 114 µM), for inactives: at the highest dose activity change, negative = inhibition, usual class: inhibitors; 390,000 tested, 0.56% active; further: nearly all actives have a fitted effect of over 70% in size
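AlphaScreen: HP1-beta (50 nM) preformed 30 min with biotin-H3(1-18)K9me3 peptide (50 nM) in PBS pH 7.4, 0.01% Tween-20. Compound added for 30 min at RT, then streptavidin donor/nickel chelate acceptor beads (10 ug/mL) for 30 min.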
G9a block = inhibitors of human histone lysine methyltransferase G9a | Potency, µM (highest dose often 102 µM), without a hit: top-dose activity, negative = inhibition, hits mostly inhibitors | AID 504332 | Q96KQ7 | 350,000 tested, 8.8% active | G9a H3K9 monomethylation, AlphaScreen, 2 h; further: on the % scale 0 is the no-effect control and ±100 the full control effect; nearly all actives have a fitted effect of over 75% in size
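Quantitative HTS format: methyltransferase activity on a biotin-tagged H3K9 peptide is measured by AlphaScreen, using a rabbit anti-monomethyl-H3K9 antibody with streptavidin donor and anti-IgG acceptor beads. Final levels are 20 nM enzyme, 500 nM peptide, 20 uM SAM; 2 h RT.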
* = called active by the depositor; u = inconclusive; x = not tested or not shown; [ ] = another dose, or the depositor's remark. Shown are actives, neighbours in structure and some others; about 8.7% of the full set was active somewhere. The call rests on the fitted dose curve; in most records, active means well fitted curve in the direction sought with a large enough effect; inconclusive means small, poorly fitted or top-dose-only effect, or another doubt; inactive means no such curve, though single readings can be large; an effect the other way counts as inactive or inconclusive. Potency means the concentration at half of the fitted maximal effect.

SMILES | ALOX12 inh | BAZ2B inh | JMJD2A Tudor inh | Sfp PPTase inh | HP1b binding inh | G9a block
O=C(NNS(=O)(=O)c1ccccc1[N+](=O)[O-])c1cccc(Cl)c1 | -14% | -8% | 28µM* | -3% | 23% | u
c1csc(Cc2nn3c(-c4ccncc4)nnc3s2)c1 | -15% | u | u | u | 45% | 13µM*
CN(C)c1nc(-c2ccncc2)nc2c1CCN(C(=O)c1ccc(=O)[nH]c1)C2 | 2% | x | x | x | x | x
Cc1ncsc1CCC(=O)N1CCC2(CCNCC2)CC1 | 16µM* | x | x | x | x | x
Cc1ccc(NC(=S)N/N=C2\CC3CC=CC23)c(C)c1 (stereo unspecified) | u | -34% | u | 32µM* | -8% | u
CC(C)c1ccc(NC(=O)COC(=O)CC2CCCC2)cc1 | 7% | x | 26% | x | 87% | x
CCOc1ccccc1CNC(=O)C1CCN(C(=O)N2CC(CC)Oc3ccccc32)CC1 (stereo unspecified) | 5% | x | x | x | x | x
CCOC(=O)C(NC(=O)CCNC(=O)c1ccccc1)C(=O)OCC | -35% | x | x | x | x | x
COc1cccc(CNC(=O)[C@H]2CCC[C@H]2NC(=O)c2ccncc2)c1OC | 11% | x | x | x | x | x
CCN(CC)c1ccc(NC(=O)CSC(=O)c2ccccc2)cc1 | -8% | x | u | x | u | x
CCC(CC)NC(=O)CC1CCCN(c2cnn(CC3CC3)c(=O)c2)C1 (stereo unspecified) | 13% | x | x | x | x | x
O=C(Nc1nc2nc(-c3ccccc3)cc(=O)n2[nH]1)c1ccc(Cl)cc1 | -27% | 79µM* | u | x | 26% | u
CSc1ccc(/C=C/C(=O)c2ccccc2)cc1 | -37% | x | x | x | x | x
Cc1cc(C(=O)OC(C(=O)N(C)C)c2ccccc2)on1 (stereo unspecified) | 20% | x | x | x | x | x
CCCN1CN=C(Nc2nc3ccccc3o2)NC1 | u | -16% | -5% | 2% | 2% | 0%
Cc1nn(-c2ccc3nncn3n2)c2c1C(c1c(F)cccc1F)CC(=O)N2 (stereo unspecified) | 9% | x | x | x | x | x
O=C(Nc1ccc(I)cc1C(F)(F)F)c1ccc2ccccc2c1 | 1% | x | x | x | x | x
S=C(NCC1CCCO1)N1CCN(c2nc(-c3ccc(Cl)cc3)cs2)CC1 (stereo unspecified) | 339% | 35µM* | u | 10% | u | u
O=C(c1ccc2c(c1)OCO2)N1CCC(c2nnc3n2CCNC3)CC1 | 10µM* | x | x | x | x | x
O=C(CSc1nnc(-c2cnccn2)n1Cc1ccco1)c1ccccc1 | -7% | -29% | -4% | -12% | 41% | 45µM*
O=C(COC(=O)C1CCN(S(=O)(=O)c2c(Cl)cccc2Cl)CC1)NCc1ccco1 | 8% | -9% | -21% | x | 1% | 50µM*
COc1ccc(N2CCN(C(=O)c3cc(-c4ccc(F)cc4)[nH]c3C)CC2)cc1 | 0% | 45µM* | 45µM* | 11% | u | 45µM*
COc1ccc(/C=C/C(=O)Nc2ccncc2)cc1OC | u | 1% | -17% | 14% | 33% | 14%
CC/C(=N\NC(=S)Nc1ccc(OC)cc1)c1ccc(OC(F)F)cc1 | 35µM* | u | u | 1% | u | 40µM*
O=C(O)c1ccc(F)c(Br)c1 | -29% | x | x | x | x | x
SMILES | ALOX12 inh | BAZ2B inh | JMJD2A Tudor inh | Sfp PPTase inh | HP1b binding inh | G9a block
O=C(CSc1nc2ccccc2c(=O)n1Cc1ccc(Cl)cc1)NCc1cccs1 | 3% | -2% | -11% | -2% | 18% | 7%[59 µM]
CCCCn1c(SCC(=O)Nc2cc(C)on2)nc2cc(S(N)(=O)=O)ccc21 | 322% | 13% | -17% | x | 20% | u
Cc1cccc(C)c1N(CC(=O)Nc1cc(Cl)ccc1Oc1ccccc1)S(C)(=O)=O | 2% | 11% | -12% | 7% | 28% | 13µM*
COc1ccc(C(C)NC(=O)c2cc3c(n2C)CCN(Cc2ccccc2)C3)cc1OC (stereo unspecified) | 116% | x | x | x | x | x
Clc1ccccc1-c1nc(Nc2ccncc2)c2ccccc2n1 | u | x | x | -4% | x | 16%[0.501 µM]
COc1ccc(NC(=S)NC(=O)Cc2ccccc2)cc1 | 82% | -3% | -13% | 9% | 53% | 7%[0.501 µM]
C[C@@H]1NC(=O)N[C@@H]1CCCCCC(=O)O | 13% | x | 1µM* | x | u | x
COc1ccc(NC(C)(C)C(=O)N2CCC3(CCN(C)CC3)C2)cc1 | 25% | x | x | x | x | x
COc1ccc(C(=O)NC(=S)Nc2ccc(S(N)(=O)=O)cc2)cc1 | -19% | -10% | -15% | u | 18% | u
Cc1ccc(S(=O)(=O)N/N=C/c2cccc3c2OCCO3)cc1 | u | -6% | -17% | -5% | 13% | 10µM*
Cc1noc(-c2cccn3c(CNC(=O)c4ccc5ccccc5n4)nnc23)n1 | 66% | x | x | x | x | x
O=C(NC[C@H]1OC[C@@H](NCc2ccccn2)[C@@H]1O)c1cccs1 | 132%[176 µM] | x | x | x | x | x
O=C1CCCC2=C1C(c1cccs1)CC(=O)N2c1ccc(C(F)(F)F)cc1 (stereo unspecified) | 3% | x | x | x | x | x
CCOC(=O)c1cc2occc2n1CC(=O)N1CCCc2ccccc21 | 1% | 79µM* | u | 79µM* | -29% | u
CSc1ccccc1C(=O)Nc1cccc([N+](=O)[O-])c1 | -13% | u | -31% | -16% | 8% | u
CC(C)NC(=O)/C(C#N)=C/c1ccc(C(=O)O)cc1 | 22µM* | x | x | x | x | x
Cc1nnc2sc(-c3ccc(-c4ccc(Cl)c(C(F)(F)F)c4)o3)nn12 | u | 9% | u | -6% | 14% | 50µM*
C[N+]1(CCC(=O)c2ccccc2)CCCCC1 | u | -2% | u | 14% | u | 2µM*
COc1ccc2nc(C)c(C(=O)NCc3cccnc3-n3cccn3)cc2c1 | -22% | x | x | x | x | x
CCn1c(COc2ccc(Cl)cc2)n[nH]c1=S | 16µM* | x | x | x | x | x
CCc1cccc(C)c1NC(=O)CCc1c(C)nc2c3ccccc3nn2c1C | -20% | x | x | x | x | x
C/C(CCC(C)C)=N\NC(=S)NCc1ccccc1 | u | u | 56µM* | -13% | -10% | 45µM*
